# Laboratory results: the supplement of paper PMC11417369
# ± gives the standard deviation of the averaged measurements. Over roughly 25,000 sequences, “ln(normalized median fluorescence intensity)” has its median near 10; the highest 2% begin near 12. This excerpt belongs to a sample that is enriched for the highest values.
# Test system: PfAP2-G AP2 domain (GST-tagged)
# Assay: gcPBM binding intensity (ln(normalized median fluorescence intensity)); higher = stronger DNA binding
# Summary of the method: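 Binding intensity is defined as the maximum Masliner-normalised natural-log median intensity across replicate spots for either probe orientation. It was measured on an Agilent 4 × 180k array of primer-extended double-stranded 36-bp intergenic genomic probes and negative controls, to which GST-tagged P. falciparum DNA-binding domains made in E. coli were applied for 1 h in 1× PBS with 1% milk, 0.2 mg/ml BSA, 0.5% salmon testes DNA and 0.03% Triton X-100. Detection was by Alexa488 anti-GST antibody and scanning at 488 nm.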
row,Sequence,gcPBM binding intensity (ln)
1,GACAAAATGATAGGGACACACAATATCAATGTTTAA [CACACA_site765],10.7 ± 0.51
2,TACTATGCCCCATATAAACACACAAATAAAAAGAAT [CACACA_site8857],10.2 ± 0.21
3,TTTATACAAATATGTACACACTAAATATATATTATG [CACACA_site4413],11.5 ± 0.77
4,ATACGAAGTACGTACACACACTTATATGTTACTAAA [CACACA_site7812],11.7 ± 1
5,ATCTAATAAAAATACACACACATATGATTTGTGAAT [CACACA_site1867],10.1 ± 0.28
6,TTTTTTCTTTTTATGTGTACTTATTTTATTTAATAA [XGTACX_site1080],11.7 ± 1.1
7,TAATAAATAAGACACACACACATATATATATATTAT [CACACA_site1389],10.01 ± 0.042
8,TGCATGCATTATCATAGTACATATAATGTTGTATAA [XGTACX_site2775],10.7 ± 0.45
9,ATATAATTACCATATGGTACACACATATATATATGT [XGTACX_site7393],11.3 ± 0.62
10,CCAATAATATATAGAAGTACAGAAAAAAAAAAAAAA [XGTACX_site2049],11.5 ± 1.1
11,TTATATTTTTACAAGAGTACATATATATATATATAT [XGTACX_site5383],11.4 ± 1.1
12,AACGTGTATTTATATTGTACACATTCATACATCAAA [XGTACX_site3644],11.4 ± 0.95
13,ATTTTTTTTTTTTTTTTTTATATGCTCTCCATGAGA [CACACA_negctrl_site1225],9.7 ± 0.2
14,ATATATGACAAATGTAGTACAAATTATTGTATCATA [XGTACX_site3675],11.4 ± 0.76
15,GACTTTTCATTTATAGTGCAAGTTTTTTTTTTTTTT [GTGCAC_site9698],10.1 ± 0.23
16,TAGTATAAAATTATGTGTACACAAATATAACTTTTC [XGTACX_site5971],11.6 ± 0.78
17,TTTGACAAATTATTGTGTACACAATATTATTATATA [XGTACX_site8320],11.7 ± 1
18,ATAATATAACACAAATGTACAAAAAATAAATAAATA [XGTACX_site385],10.7 ± 0.4
19,ATATATATATAAAGGAGTACATACATTAAAAAAAAA [XGTACX_site1095],11.7 ± 1
20,ATATATATATATATATGTACACATAAAAAGAAAGAA [XGTACX_site1603],11.7 ± 1.1
21,TTATGATATATTTGTTGTACGCTTTTTTTATGAACT [XGTACX_site573],11.8 ± 1.1
22,AATGCTATCTTCTTATTTTTCATACACAACATGAAC [CACACA_negctrl_site1809],10.2 ± 0.11

row,Sequence,gcPBM binding intensity (ln)
1,TCATTCATATGTTACACACACACACGCACATAAAAA [CACACA_site7514],10.5 ± 0.35
2,AATAATTTTTAAATATAAACATTTTTTTTTTTTTTT [GTGCAC_negctrl_site532],9.72 ± 0.057
3,AAAAAAAAAAAAAAAGGTACAGTAAAAAATTCCTCT [XGTACX_site5947],11.7 ± 0.98
4,TTTTATTTATCTTAATGTACACATTTATATATATAT [XGTACX_site8588],11.7 ± 1.3
5,ATATTATAAATATAATGTACGTTTTAATTTCATGTT [XGTACX_site3557],11.2 ± 0.79
6,ATATATATATATATGTGTACACAAAAAATATTATAT [XGTACX_site5741],11.6 ± 0.83
7,ATAAATAAAGGACACACACACACACTAGAAAAAAAA [CACACA_site5450],11.2 ± 0.92
8,TTGTAGATATTTATATGTACGAATTTATAAATATAG [XGTACX_site3611],11.1 ± 0.76
9,TAATTCTTTATTTTTCGTACGTAAAACAAAAAATAT [XGTACX_site862],11.1 ± 0.79
10,TGTTTTGTTTTTTGGGGTACATGTTTTGTATTATAT [XGTACX_site7997],11.6 ± 0.78
11,TTTTCATGTTGTAAAGCATGCTTTACTCATAAAAAA [TGCATGCA_site917],9.95 ± 0.23
12,TATATATATATGTGTACACAAAAAATATTATATTAT [CACACA_site5505],11.9 ± 0.93
13,AAAATTTCTTTTTTTTGTACATATATAATAATATAT [XGTACX_site7107],10.9 ± 0.62
14,TTATAATATATATGTAGTACTGTTTTTTTCTATTTT [XGTACX_site7749],11 ± 0.63
15,TTTTTTGAAAATAAAAGTACAAATTTTATATTTAAA [XGTACX_site2758],11 ± 0.88
16,AATTTTGAGATGTGGTGTACACAAAATTAGTTAGAC [XGTACX_site7033],11.7 ± 0.98
17,TATTTATAAAAATATACACACATACAAATATGCATA [CACACA_site4555],9.815 ± 0.007
18,TATATATATATGTGTAGTACAACAAATATGAAAAAT [XGTACX_site4059],11.7 ± 0.86
19,GTATATATGTATATGTGTACATATATTTTATAATAT [XGTACX_site5703],11.3 ± 0.79
20,GCAGGCTAAAAAATTACACACGAAAAAAATGAATTT [CACACA_site3417],9.86
21,ATCAAATAATAGCAAACACACAAAAAATAAAAAAAA [CACACA_site4146],9.96 ± 0.15
22,TCTTTTGTTTAACCTACATGCAGAATATAAGTCTTC [TGCATGCA_site99],10 ± 0.2

row,Sequence,gcPBM binding intensity (ln)
1,TTTAAATTTTTATATTGTACTTTATTTATTTATTTA [XGTACX_site869],11.2 ± 0.85
2,CTTTTGCCCAAAAAGGTACACACCACAAAGTACATA [CACACA_site8169],11.9 ± 1.2
3,TATATTTTTTTTGTGCGTACATACCATTTTAATAAT [XGTACX_site2751],11.7 ± 0.8
4,ATTTAAATAATATGTACACACATTTAAAAAGTTATA [CACACA_site7347],11.6 ± 0.94
5,TTAGTTATTATAATTTGTACACAAATGGTAAAGTAT [XGTACX_site2343],11.2 ± 0.71
6,TTAAAAAAAAAAAAAAGTACATAAGTATATATAATA [XGTACX_site4295],11.7 ± 1
7,ACATATAATATAAAGTGTACAAGAAAATAAAAATAA [XGTACX_site1273],11.3 ± 0.77
8,AAAAAAAAAAAAAGTAGTACATAATATGTTCCTCCT [XGTACX_site8356],11.6 ± 1
9,GTATGTATGTATATATGTACACATTATTATTTAATG [XGTACX_site5802],11.6 ± 1
10,ATATATATATATATATGTACATATTTTATTTAATTT [XGTACX_site1807],11.2 ± 0.69
11,TTTTTTTTTATAAGGTGTACGTAAAATGTGTAGGTC [XGTACX_site3585],11.6 ± 0.82
12,TATAAATTTTTATTTACATGCAGTTATTATTTCCAT [TGCATGCA_site41],10 ± 0.18
13,ACCAAATTATCAAATGGTACACATAAAATAATAAAA [XGTACX_site865],11.3 ± 0.74
14,ATGACATGTTCTAAATGTACATTTTTTAACCCTTTT [XGTACX_site1858],10.8 ± 0.4
15,TGTATTATATATACACAAATATTTATGTGTGTGTTT [XGTACX_negctrl_site475],10.1 ± 0.11
16,ATATATATATATAAATGTACATTGTGTGTTGTAAGA [XGTACX_site2434],10.8 ± 0.38
17,TACGTTTTAAAACACACACACAAAAAAAAAAAAAAA [CACACA_site3876],9.97 ± 0.64
18,TAATAATAAATAAAATGTACATATGAACAAATAAGT [XGTACX_site6710],11.3 ± 0.61
19,TTCCCTTTTGTAAAATGTACATATATATTTAAACAA [XGTACX_site3263],11.2 ± 0.54
20,TTATCACATTATTGCACACACATAAAGAAAAAAATA [CACACA_site2841],10.4 ± 0.5
21,ATATATGTGTATGTATGTACTTATATTTTTTTTTAT [XGTACX_site1733],11.2 ± 0.78
22,AAAAAAGGTAAAAAAAGTACAAAAAAAAAATTAAAA [XGTACX_site6993],11.3 ± 0.88

row,Sequence,gcPBM binding intensity (ln)
1,TTATTTTTTTTGTGTTGTACAATTTATTACTACTAA [XGTACX_site346],11.3 ± 0.82
2,GATTATATATGAAAATGTACAAATATATATATATAT [XGTACX_site5963],10.8 ± 0.28
3,AAAAGTATAATAAATTGTACTAACAAATATTTATGT [XGTACX_site7721],10.9 ± 0.56
4,TATGATTTTTATATATGTACGTATGGTGTTTTACAA [XGTACX_site6100],11.3 ± 0.53
5,TTTTTTTTAAGAGATAGTACATAAATATTATAATAT [XGTACX_site4685],11.1 ± 0.86
6,TCTTTTGCCCAAAAAGGTACACACCACAATTTAAAT [XGTACX_site1482],11.4 ± 0.88
7,CAAAAAATATATTTTTGTACTTATGTTTTTATTTTG [XGTACX_site5230],11.1 ± 0.76
8,AAAAAAAAAAAATGAGCACACATAAATAAAAACAAA [CACACA_site8447],10.2 ± 0.12
9,TTATACGAAGTACGTACACACACTTATATGTTACTA [CACACA_site4019],11.6 ± 0.94
10,TTTTTTTTTTTTTTTTTTATATTTCATAATTTCATT [XGTACX_negctrl_site579],9.33 ± 0.71
11,ATTTCATTTTATAAGTGTACAATAAAAAAAAAAAAA [XGTACX_site8677],11.3 ± 1
12,TTTATTTTATTTTCATGTACAAAAGGGGAATAATAA [XGTACX_site2704],10.9 ± 0.71
13,TATATATATATTTATACACACATTAGTGTATACATG [CACACA_site2950],10.3 ± 0.22
14,CAACAAAAATTATTTACACACAAAAGGCAAGGAAAT [CACACA_site1971],10.5 ± 0.28
15,ATATATTCATTTTTATGTACGTAAATTGTAAATTGG [XGTACX_site8242],11.6 ± 0.92
16,TTTGAGATGTGGTGTACACAAAATTAGGTACACATC [CACACA_site5773],12 ± 0.85
17,AGTCTGAATAAAATTACACACATATACAGATATATA [CACACA_site5054],9.8 ± 0.014
18,TATATTTATAAGTGTACACATTATATAAATCCCTAT [CACACA_site6122],11.7 ± 1.1
19,GGGGGGGGAGGGTGAATACACACGTAATAATCATAA [CACACA_site1716],11.6 ± 0.94
20,TATTTATATAGGTATACACACATACAAATATGTAAA [CACACA_site7705],10 ± 0.28
21,TTTTTTTTAAAACTATGTACGTAAAAATTGTAGTTT [XGTACX_site2302],11.7 ± 0.91
22,ATAAGGAAGGGATGCACACAAAAGGGTACATAAGAA [CACACA_site4006],11.4 ± 0.71
